Compound activity (PubChem BioAssay)
FLuc counter: qHTS profiling assay for firefly luciferase inhibitor/activator using purifed enzyme and Km concentrations of substrates (counterscreen for miR-21 project). purified FLuc, Km substrates, luminescence inhibition. AID 588342, 2011. Potency, µM (doses to about 57.5 µM), for inactives: top-dose activity change, negative = inhibition, actives largely listed as inhibitors. 360,000 compounds, 6.9% hits;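 further: plate controls were vehicle for no effect and reference inhibitor for full effect; nearly all actives have a fitted effect of over 55% in size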
Target sequence (P08659 whole entry, looked up): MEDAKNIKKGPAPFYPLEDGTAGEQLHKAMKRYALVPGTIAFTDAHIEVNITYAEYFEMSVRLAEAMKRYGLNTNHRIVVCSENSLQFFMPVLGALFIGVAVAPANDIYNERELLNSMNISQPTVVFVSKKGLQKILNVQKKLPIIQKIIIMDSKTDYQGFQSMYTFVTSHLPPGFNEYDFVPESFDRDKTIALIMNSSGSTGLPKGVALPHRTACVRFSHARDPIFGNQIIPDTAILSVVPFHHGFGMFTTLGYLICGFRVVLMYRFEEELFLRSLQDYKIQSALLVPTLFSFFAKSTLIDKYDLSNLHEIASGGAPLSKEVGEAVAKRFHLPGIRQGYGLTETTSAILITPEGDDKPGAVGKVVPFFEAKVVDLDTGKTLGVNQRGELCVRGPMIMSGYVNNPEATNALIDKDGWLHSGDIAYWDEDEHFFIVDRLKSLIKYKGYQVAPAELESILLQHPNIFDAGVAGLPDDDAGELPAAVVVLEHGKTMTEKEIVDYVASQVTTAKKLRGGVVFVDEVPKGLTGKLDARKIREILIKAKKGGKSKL
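Biochemical qHTS of compounds, final roughly 60 µM downward over six points, against 10 nM purified firefly luciferase using Km concentrations of substrates (10 uM D-luciferin, 10 uM ATP) in Tris acetate pH 7.5 buffer; luminescence output.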
NPC1 prom act: qHTS Assay for NPC1 Promoter Activators | Huh7 NPC1 promoter luciferase reporter, 24 h | Potency, µM (top dose mostly 9.22 µM), inactives show at the top dose activation, hits mostly activators | 320,000 compounds, 2.4% hits | AID 485313, 2010; further: % of control where 0% means no effect; nearly all actives have a fitted effect of over 60% in size
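Luminescence read-out of NPC1 promoter-driven luciferase in stably transfected Huh7 cells; compounds delivered in DMSO and left 24 h at 37C, 5% CO2, qHTS titration format.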
ELG1 genotoxic: qHTS screen for small molecules that induce genotoxicity in human embryonic kidney (HEK293T) cells expressing luciferase-tagged ELG1. 330,000 compounds, 1.3% hits. AID 504466, 2011. HEK293T ELG1-luciferase reporter, luminescence, 16 h. Potency, µM (titrated, usually from 46 µM), inactives show at the highest dose activity change, positive = activation, usual class: activators; further: % of control where 0% means no effect; nearly all actives have a fitted effect of over 60% in size
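HEK293T cells expressing luciferase-tagged ELG1 were treated with compound or DMSO for 16 hr at 37°C. Luciferase activity was then read after 30 min with ONE-Glo at room temperature; rising signal flags genetic stress.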
ELG1 repair inh: qHTS screen for small molecules that inhibit ELG1-dependent DNA repair in human embryonic kidney (HEK293T) cells expressing luciferase-tagged ELG1; 330,000 compounds, 2.3% hits; AID 504467, 2011; HEK293T ELG1-luciferase reporter, luminescence, 16 h; DNA damage induced by 5-fluorouridine; Potency, µM (titrated, usually from 46.1 µM), without a hit: at the top dose activity change, negative = inhibition, hits mostly inhibitors; further: on the % scale 0 is the no-effect control and ±100 the full control effect; nearly all actives have a fitted effect of over 55% in size
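Quantitative HTS, concentration-response format. 2,000 cells/well co-treated with 5-fluorouridine and compound, 16 hr in 5% CO2 at 37 °C; ONE-Glo luminescence read after 30 min.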
SMN2 splice up: qHTS Assay for Enhancers of SMN2 Splice Variant Expression; Potency, µM (doses to about 46.1 µM), without a hit: at the highest dose activity change, positive = activation, most hits filed as activators; HEK293 SMN2-luciferase splicing reporter, luminescence, 30-36 h; AID 1458, 2008; 210,000 compounds, 2.8% hits; further: % of control where 0% means no effect; nearly all actives have a fitted effect of over 55% in size
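qHTS luciferase splicing reporter: luminescence rises when SMN2 exon 7 is included in transfected HEK293 cells. Compound exposure lasted 30-36 h at 37C, with 4.5 mM final sodium butyrate as control, followed by a ONE-Glo read.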
Rab9 prom act: qHTS Assay for Rab9 Promoter Activators; Huh7 Rab9 promoter-luciferase reporter, luminescence, 24 h; Potency, µM (top dose mostly 9.22 µM), for inactives: at the top dose activation, negative = inhibition, most hits filed as activators; 320,000 compounds, 2.8% hits; AID 485297, 2010; further: % of control where 0% means no effect; nearly all actives have a fitted effect of over 60% in size
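Promoter activation is measured as luciferase luminescence in Huh7 cells stably transfected with a Rab9 promoter–luciferase construct, following 24 h compound exposure at 37 °C and 10 min reagent incubation at ambient temperature.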
The depositor's hits bear a star. This is a sample that favours compounds with a hit; in the whole collection about 9.2% have one here. The call rests on the fitted dose curve; in most records, active means well fitted curve in the direction sought with a large enough effect; inconclusive means small, poorly fitted or top-dose-only effect, or another doubt; inactive means no such curve, though single readings can be large; an effect the other way counts as inactive or inconclusive. Potency means the concentration at half of the fitted maximal effect.

Results for CC(C)NC(=O)C1CCN(C2CCN(C(=O)c3cc4c(s3)CCCCC4)CC2)CC1 ?
FLuc counter: -8%; NPC1 prom act: -5%; ELG1 genotoxic: -7%; ELG1 repair inh: -14%; SMN2 splice up: -22%; Rab9 prom act: -13%

How did Cc1ccc(C2=NN3C(C(=O)c4ccccc4)Oc4ccccc4C3C2)cc1 (configuration not stated) do in these assays?
FLuc counter: -14%; NPC1 prom act: 22%; ELG1 genotoxic: 2%; ELG1 repair inh: inconclusive; SMN2 splice up: 13%; Rab9 prom act: inconclusive

Results for COc1ccc(CN(C)C(=O)C2CCN(C(=O)Nc3ccccc3)CC2)cc1 ?
FLuc counter: 3%; NPC1 prom act: -3%; ELG1 genotoxic: -9%; ELG1 repair inh: 2%; Rab9 prom act: -1%

Results for CSCc1ccc(C(=O)NCCSc2ccc(Br)cc2)cc1 ?
FLuc counter: 19µM*; NPC1 prom act: inconclusive; ELG1 genotoxic: inconclusive; ELG1 repair inh: inconclusive; Rab9 prom act: inconclusive

What do the screens show for `Cc1cccc(N2CCc3c2nc2ccc(Br)cc2c3N)c1`?
FLuc counter: 8.5µM*; NPC1 prom act: -1%; ELG1 genotoxic: -6%; ELG1 repair inh: inconclusive; SMN2 splice up: -9%; Rab9 prom act: 3%

What do the screens show for `COc1ccc(/C=N/NC(=O)c2ccc(F)cc2)cc1CN1CCc2cc(OC)c(OC)cc2C1C` (configuration not stated)?
FLuc counter: -10%; NPC1 prom act: -13%; ELG1 genotoxic: -8%; ELG1 repair inh: 21µM*; SMN2 splice up: 3%; Rab9 prom act: 2%

How did CCN(Cc1nc(-c2ccccc2)no1)C(=O)c1ccco1 do in these assays?
FLuc counter: 5%; NPC1 prom act: -3%; ELG1 genotoxic: 5%; ELG1 repair inh: 17%; Rab9 prom act: 1%

Results for O=C(OCc1ccc(Cl)cc1Cl)c1cccnc1Cl ?
FLuc counter: -10%; NPC1 prom act: -2%; ELG1 genotoxic: -2%; ELG1 repair inh: -1%; SMN2 splice up: -7%; Rab9 prom act: -5%

Results for COc1ccccc1N1CCN(C(=O)CNC(=O)c2ccc(Cl)cc2Cl)CC1 ?
FLuc counter: 24µM*; NPC1 prom act: 17%; ELG1 genotoxic: -14%; ELG1 repair inh: inconclusive; Rab9 prom act: 16%

How did COC(=O)C1=C(C)NC(=O)/C1=C\c1cc(C)n(-c2ccccc2C)c1C do in these assays?
FLuc counter: 17µM*; NPC1 prom act: 3%; ELG1 genotoxic: 8%; ELG1 repair inh: 21µM*; SMN2 splice up: -50%; Rab9 prom act: 0%

How did CC(C)Sc1nnc(Nc2ccccc2)s1 do in these assays?
FLuc counter: 15µM*; NPC1 prom act: 4µM*; ELG1 genotoxic: inconclusive; ELG1 repair inh: inconclusive; SMN2 splice up: 28%; Rab9 prom act: 2µM*

How did COc1ccc(-c2ccc(-c3nnc(-c4cc(OC)ccc4OC)o3)cc2)cc1 do in these assays?
FLuc counter: 0%; NPC1 prom act: -4%; ELG1 genotoxic: 16%; ELG1 repair inh: inconclusive; SMN2 splice up: -25%; Rab9 prom act: 1%

How did COc1ccc(C(=O)Nc2ccc(C)cn2)c(OC)c1 do in these assays?
FLuc counter: 0.19µM*; NPC1 prom act: inconclusive; ELG1 genotoxic: 0.092µM*; ELG1 repair inh: inconclusive; Rab9 prom act: 0.35µM*

How did c1ccc(OCc2nc(-c3ccncc3)no2)cc1 do in these assays?
FLuc counter: inconclusive; NPC1 prom act: 14%; ELG1 genotoxic: 10%; ELG1 repair inh: inconclusive; Rab9 prom act: inconclusive

How did OCC1CCN(Cc2cn(Cc3ccccc3)nc2-c2cc3ccccc3o2)CC1 do in these assays?
FLuc counter: 1%; NPC1 prom act: -2%; ELG1 genotoxic: 0%; ELG1 repair inh: -13%; Rab9 prom act: 1%

How did O=C(N/N=C/c1cccc([N+](=O)[O-])c1)c1cccs1 do in these assays?
FLuc counter: 8.5µM*; NPC1 prom act: inconclusive; ELG1 genotoxic: inconclusive; ELG1 repair inh: inconclusive; SMN2 splice up: 13µM*; Rab9 prom act: inconclusive

What do the screens show for `O=S(=O)(c1cccs1)N1CCN(CC(O)COc2cc(Cl)ccc2Cl)CC1` (configuration not stated)?
FLuc counter: 1%; NPC1 prom act: -3%; ELG1 genotoxic: -22%; ELG1 repair inh: 8.2µM*; SMN2 splice up: -94%; Rab9 prom act: -22%

How did CC1=CC(=O)C2=C(C)C[C@@H]3OC(=O)[C@@H](C)[C@H]3C=C12 do in these assays?
SMN2 splice up: -4%

How did Nc1cc(C(=O)O)ccc1Sc1ccccc1C(=O)O do in these assays?
FLuc counter: inconclusive; NPC1 prom act: 0%; ELG1 genotoxic: 0%; ELG1 repair inh: 11%; Rab9 prom act: 7%

Results for Cc1ccc(C(O)CSc2nnc(-c3ccc4ccccc4c3)n2C)cc1 (configuration not stated) ?
FLuc counter: 1%; NPC1 prom act: 1%; ELG1 genotoxic: -1%; ELG1 repair inh: -14%; Rab9 prom act: 3%

What do the screens show for `CC(=O)Nc1ccc(C)c([N+](=O)[O-])c1`?
FLuc counter: -2%; NPC1 prom act: -6%; ELG1 genotoxic: 3%; ELG1 repair inh: -1%; Rab9 prom act: -7%

How did CCOC(=O)CN1C(=O)C(C)(C)Oc2ccc(C(=O)Nc3ccccc3OC)cc21 do in these assays?
FLuc counter: -3%; NPC1 prom act: -1%; ELG1 genotoxic: -9%; ELG1 repair inh: 18µM*; SMN2 splice up: -2%; Rab9 prom act: 1%

Results for COc1ccc(C(=O)C2CCCN(C3Cc4ccccc4C3)C2)c(OC)c1 (configuration not stated) ?
FLuc counter: 27µM*; NPC1 prom act: 30%; ELG1 genotoxic: 24%; ELG1 repair inh: inconclusive; Rab9 prom act: inconclusive

Results for CC(=O)c1ccc(NC(=O)CN2C(=O)NC(C)(C3CCCCC3)C2=O)cc1 (configuration not stated) ?
FLuc counter: -2%; NPC1 prom act: -4%; ELG1 genotoxic: 4%; ELG1 repair inh: 18%; Rab9 prom act: 1%

How did N#Cc1ccccc1Sc1ccccc1C(=O)OCC(=O)NC12CC3CC(CC(C3)C1)C2 do in these assays?
FLuc counter: -15%; NPC1 prom act: -1%; ELG1 genotoxic: -2%; ELG1 repair inh: 21µM*; SMN2 splice up: -24%; Rab9 prom act: -3%

How did COc1ccc(/C=C/C(=O)Nn2cnnc2)cc1 do in these assays?
FLuc counter: 15µM*; NPC1 prom act: -4%; ELG1 genotoxic: 2%; ELG1 repair inh: 20%; SMN2 splice up: 57%; Rab9 prom act: -7%
